# Measured values reported in PubChem BioAssay.
# Test: adipocyte viability effects, profiling panel, cell-based, 3T3-L1 adipocytes, calcein-AM fluorescence, 48 h, basal (AID 1163); further: test concentration not given here
# Details: 3T3-L1 adipocytes viability, higher = more signal
row,Structure (SMILES),z-score
1,COCCOC(=O)N1C(=O)[C@@]2(c3cc(C#CCC(C(=O)OC)C(=O)OC)ccc31)[C@H](c1ccc(O)cc1)N1[C@H](c3ccccc3)[C@H](c3ccccc3)OC(=O)[C@H]1[C@@H]2C(=O)N1CCc2cc(OC)c(OC)cc2C1,0.632
2,C[C@]1(C(=O)O)c2ccccc2C(=O)N(Cc2cc(C(F)(F)F)cc(C(F)(F)F)c2)[C@H]1c1ccc(CO)cc1,0.261
3,O=C(N1CCOCC1)[C@]1(CCS(=O)(=O)c2ccccc2)N=C(c2ccc(OCCCO)cc2)O[C@@H]1c1ccccc1,1.29
4,CC1(C)OB(/C=C\CC(OC(=O)c2ccncc2)c2ccccc2)OC1(C)C (configuration not stated),0.282
5,COC(=O)[C@]1(Cc2ccccc2CN=[N+]=[N-])N=C(c2ccc(OCCCO)cc2)O[C@@H]1c1ccccc1N=[N+]=[N-],-0.028
6,CC(C)(C)OC(=O)CC[C@@]1(C(=O)N2CCOCC2)N=C(c2ccc(OCCCO)cc2)O[C@@H]1c1ccccc1CN=[N+]=[N-],1.35
7,COC(=O)[C@@]1(Cc2ccccc2)[C@H]2c3cc(C(=O)N(C)C)n(Cc4ccc(Cl)c(C(F)(F)F)c4)c3C[C@H]2CN1C(=O)c1ccccc1,0.562
8,CN1C(=O)C2C(C1=O)C1C=C(CCCO)C2C(C2CC2)N1C (configuration not stated),-0.333
9,CO[C@H]1O[C@H](CO)[C@@H](OC(=O)CCc2ccccc2)[C@@H]2OC(=O)[C@@H](Cc3ccc4ccccc4c3)C/C=C/C[C@H](Cc3ccc4ccccc4c3)C(=O)O[C@@H]12,0.284
10,C=C(C(=O)CC[C@@H](OC(=O)c1ccccc1-c1ccccc1C(=O)O)c1ccc(OCCO)cc1)C(C)C,0.517
11,[N-]=[N+]=NCc1ccccc1[C@H]1OC(c2ccc(OCCCO)cc2)=N[C@@]1(Cc1ccccc1N=[N+]=[N-])C(=O)O,-1.69
12,C=CCN1C(=O)[C@]2(O[C@H](CCO)[C@@H]([Si](C)(C)c3ccc(OC)cc3)[C@@H]2C)c2cc(N3C(=O)c4ccccc4Oc4ccccc43)ccc21,0.139
13,CCOC(=O)C[C@H]1[C@H](OC(=O)c2ccc(-c3ccccc3)cc2)[C@@H](NC(=O)C2CCCCC2)c2cc(OCCCO)ccc2N1C(=O)Cc1ccc(OC)cc1,0.0396
14,C=CCNC(=O)[C@@H]1[C@H]2C(=O)O[C@H](c3ccccc3)[C@H](c3ccccc3)N2[C@H](c2ccc(OCCO)cc2)[C@@]12C(=O)Nc1ccc(C#CCNC(N)=O)cc12,0.274
15,CC(C)Cc1ccc(CN2CC[C@@H](NC(=O)c3ccccc3)C2)cc1,-0.418
16,CC(=O)NCCCC[C@@H]1NC(=O)[C@H]2C[C@@H](C(=O)NCCCCCN)[C@@H](c3ccc(O)cc3)N2C1=O,0.311
17,CCCNC(=O)[C@@]1(Sc2ccc(C)cc2)CC(=O)N(Cc2cc(C(F)(F)F)cc(C(F)(F)F)c2)[C@@H]1c1ccc(CO)cc1,1.2
18,Cc1ccc(S[C@]2(C(=O)NCc3ccccc3)CC(=O)N(Cc3ccccc3C(F)(F)F)[C@@H]2c2ccc(CO)cc2I)cc1,0.615
19,CCc1cccc(NC(=O)O[C@H]2[C@H](OC(=O)Nc3ccccc3-c3ccccc3)[C@H](OC(=O)Nc3ccccc3-c3ccccc3)[C@@H](OC)O[C@@H]2CO)c1,-0.228
20,Cc1ccc(S[C@]2(C(=O)NCC(C)C)CC(=O)N(C(C)C)[C@@H]2c2ccc(CO)cc2I)cc1,0.508
21,COC(=O)C(CC#Cc1ccc2c(c1)[C@]1(C(=O)N2)[C@H](C(=O)N2CCCCCCC2)[C@H]2C(=O)O[C@H](c3ccccc3)[C@H](c3ccccc3)N2[C@@H]1c1ccc(OCCO)cc1)C(=O)OC,0.231
22,O=C1NC(=O)C2C1C=CC(C(O)C1CCCCC1)N2Nc1ccccn1 (configuration not stated),-0.608
23,CN1C(=O)C2C=CC(C(O)c3ccc(I)cc3)N(N(c3ccccc3)c3ccccc3)C2C1=O (configuration not stated),-1.15
24,COC(=O)[C@]1(Cc2ccccc2N=[N+]=[N-])N=C(c2ccc(OCCCO)cc2)O[C@@H]1c1ccccc1CN=[N+]=[N-],-0.677
25,COC(=O)[C@@]1(Cc2ccc(F)cc2)[C@H]2c3cc(C(=O)N(C)C)n(Cc4ccc(C(F)(F)F)nc4)c3C[C@H]2CN1C(=O)c1ccccc1,-0.602
26,C=C(CCCC)/C(=C/C[C@@H](OC(C)=O)c1ccc(OCCO)cc1)c1cc(C(=O)OC)ccc1OC,-0.703
27,COc1ccc([Si](C)(C)[C@@H]2[C@@H](CC(=O)N3Cc4ccccc4C[C@H]3CO)O[C@]3(C(=O)N(Cc4ccc(I)cc4)c4ccccc43)[C@H]2C)cc1,0.62
